Keap1 Nrf2 FP = Keap1-Nrf2 protein-protein interaction inhibitors, primary screen, biochemical, fluorescence polarization, single point; Keap1 Kelch-Nrf2 peptide fluorescence polarization, 1536-well; inhibition, % at 9.4 µM; Kelch-like ECH-associated protein 1 (Homo sapiens), Q14145; hit rate 0.15% among 340,000; in the data active = inhibition above about 12%;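 note: human Keap1 Kelch domain with fluorescein labeled Nrf2 9mer peptide probe; 0% = neutral control wells and 100% = peptide positive control; higher means more block of Keap1 binding to Nrf2 peptide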
Target sequence (Q14145 whole entry, looked up, the tested form may be a part): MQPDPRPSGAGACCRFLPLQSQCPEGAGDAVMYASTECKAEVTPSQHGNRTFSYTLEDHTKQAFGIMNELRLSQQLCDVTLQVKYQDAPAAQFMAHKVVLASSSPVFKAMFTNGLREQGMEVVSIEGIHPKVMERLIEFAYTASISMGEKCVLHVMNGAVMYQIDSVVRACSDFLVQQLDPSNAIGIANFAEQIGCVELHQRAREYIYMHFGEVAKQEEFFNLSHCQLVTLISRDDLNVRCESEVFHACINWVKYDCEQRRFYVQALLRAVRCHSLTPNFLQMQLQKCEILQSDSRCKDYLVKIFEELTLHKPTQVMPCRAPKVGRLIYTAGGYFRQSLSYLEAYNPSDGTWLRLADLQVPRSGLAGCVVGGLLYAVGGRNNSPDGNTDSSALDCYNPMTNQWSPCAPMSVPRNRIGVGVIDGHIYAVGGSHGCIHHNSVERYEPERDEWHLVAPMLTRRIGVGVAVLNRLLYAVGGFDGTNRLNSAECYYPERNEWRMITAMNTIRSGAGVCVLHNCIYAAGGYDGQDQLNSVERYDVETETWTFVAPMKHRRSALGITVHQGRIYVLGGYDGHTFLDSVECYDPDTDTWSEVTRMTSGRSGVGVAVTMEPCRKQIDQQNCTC
LANA DNA inh = inhibitors of KSHV C-LANA binding to DNA, primary screen, biochemical, fluorescence polarization, FAM-LBS DNA, MBP-C-LANA, single point | Kaposi's sarcoma herpesvirus LANA C-terminal domain (residues 932-1162) DNA binding | inhibition, % at 9 µM | hit rate 0.078% among 340,000;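 active = highest replicate inhibition at or above 60% at 9 µM, even if other replicates fall short; inactive = all replicates below 60% inhibition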;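 note: 0% = neutral control wells and 100% = 4 µM acridine orange control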
Cardiac RTF inh = cardiac RTF calcium sensitivity inhibitors, primary screen, biochemical, IANBD-TnC fluorescence, EC70 calcium; Troponin I, cardiac muscle (Homo sapiens) + Troponin T, cardiac muscle (Homo sapiens) + …; IANBD-labeled cardiac RTF, Ca2+ fluorescence; inhibition, % at 7.15 µM; hit rate 0.12% among 340,000; AID 493244, 2011;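 active = inhibition above the mean inhibition of all tested compounds plus 3 SD, cut at about 17% in these data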;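 note: assay run at fixed EC70 calcium of 1.6 mM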
IDE inh = human IDE inhibitors in live cells, primary screen, fluorescence polarization, HEK cells, FAbetaB substrate. Insulin-degrading enzyme (Homo sapiens), P14735. FAbetaB cleavage. inhibition, % at 5.59 µM. hit rate 0.41% among 320,000. AID 434962, 2010;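 active = percent inhibition above the average of all tested compounds plus 3 SD, set per screening campaign, cut at about 16% in these data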;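 note: IDE supplied by intact live HEK cells; FP after avidin binding of uncleaved biotin substrate so inhibition keeps polarization high; 0% = DMSO wells and 100% = 60 µM reference IDE inhibitor Ii1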
cardiac RTF act = cardiac RTF calcium sensitivity activators, primary screen, biochemical, IANBD-TnC fluorescence, EC20 calcium; activation, % at 7.2 µM; hit rate 0.24% among 340,000; IANBD-labeled TnC RTF fluorescence at EC20 calcium; 0% EC20 calcium, 100% full calcium;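 active = activation above the mean over all tested compounds plus 3 SD, cut at about 30% in these data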;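 note: rise in fluorescence read as greater calcium sensitivity of cardiac thin filaments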
IDE cell activ = human IDE activators in live cells, primary screen, fluorescence polarization, HEK cells, FAbeta-B substrate; activation, % at 5.96 µM; hit rate 0.073% among 340,000; AID 493087, 2011; FAbeta-B cleavage; 0% vehicle, 100% cell-free pure enzyme wells;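 active = activation above the mean of all tested compounds plus 3 SD, set per screening campaign, cut at about 17% in these data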
IDE cell inh cf = human IDE inhibitors in live cells, confirmation, fluorescence polarization, HEK cells, FAbetaB substrate. shares compounds with IDE inh. FAbetaB cleavage. hit rate 51% among 1,200. inhibition, % at 5.59 µM;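 active = mean inhibition across triplicate wells above the cutoff set by the earlier primary insulin-degrading enzyme screen, cut at about 16% in these data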;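 note: 0% = DMSO wells and 100% = 60 µM reference IDE inhibitor Ii1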
HEK293 tox = cytotoxicity in HEK cells, cytotoxicity control for IDE inhibitor project, cell-based, luminescence | shares compounds with IDE inh | HEK293 cytotoxicity, ATP luminescence | inhibition, % at 5.59 µM | hit rate 28% among 1,200; in the data active = inhibition above about 22%;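 note: 0% = vehicle wells and 100% = reference cytotoxic drug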
Starred values were filed as active, the others as inactive; . = no result given. The list is not random: actives were taken first. Their share in the collection is about 0.81%.

SMILES | Keap1 Nrf2 FP | LANA DNA inh | Cardiac RTF inh | IDE inh | cardiac RTF act | IDE cell activ | IDE cell inh cf | HEK293 tox
COc1ccccc1N=C1NC(=O)/C(=C/c2ccc(N(C)C)cc2)S1 | -8 | -5 | -87 | 53* | 48* | -70 | 56* | 53*
COc1ccc(C2CC(c3cccs3)=NN2c2ccc(C=O)cc2)cc1 (stereo not drawn) | . | . | . | 30* | . | . | 19* | 14
CCN(CC)c1ccc(/C=N/NC(=O)c2cccc(S(=O)(=O)Nc3ccccc3OC)c2)cc1 | -9 | 0 | -10 | 2 | 3 | -4 | . | .
CC(OC(=O)/C(C#N)=C/c1ccc(N(C)C)cc1)C(=O)N(C)c1ccccc1 (stereo not drawn) | 0 | 25 | -32 | 16* | 30* | -26 | 31* | 12
CCN1C(=N)N(c2ccccc2)C(=O)C(CC)(CC)C1=O | 3 | 0 | -4 | . | 6 | 4 | . | .
COc1ccc2c(Cl)c(C(=O)N/N=C3\CCCC(=O)C3)sc2c1 | -29 | 9 | -80 | 22* | 41* | -18 | 31* | 11
Cc1cccc2[nH]c3c(N4CCN(C(=O)c5ccco5)CC4)ncnc3c12 | 2 | -2 | 1 | 30* | -3 | -20 | 12 | 9
O=C(O)c1ccc(COc2ccc3c(c2)CCC3)cc1 | 5 | -2 | 10 | 3 | 1 | 9 | . | .
C(=N\NC1=Nc2cccc3cccc1c23)/c1ccccc1 | -3 | -2 | -17 | 9 | 4 | -1 | . | .
c1ccc2c(c1)[nH]c1c(N3CCN(C4CCCCC4)CC3)ncnc12 | -4 | -1 | -9 | 13 | -5 | -19 | . | .
O=Cc1ccc(-c2ccccc2C(=O)O)o1 | 2 | 1 | 2 | 4 | 6 | 1 | . | .
Cc1cc2nc(N3CCN(C(=O)c4ccco4)CC3)sc2cc1C | 5 | -1 | -10 | 22* | -5 | -12 | 5 | 26*
Cc1ccc(N2C(=O)CC(n3nc(C)cc3C)C2=O)cc1 (stereo not drawn) | -1 | -1 | -3 | -1 | -4 | 3 | . | .
Cc1ccc(-n2ccnc(SCC(=O)NCCc3ccccc3)c2=O)cc1F | -4 | 1 | -8 | 3 | -2 | -3 | . | .
COC(=O)Cn1c(=NC(=O)c2cc(OC)cc(OC)c2)sc2cc(OC)ccc21 | 6 | 0 | -10 | 16* | 2 | -11 | 6 | 13
O=C(O)CSCC(=O)N1CCN(c2ccnc3cc(Cl)ccc23)CC1 | -1 | 0 | 2 | 30* | 0 | -14 | 6 | 6
CCn1cc(CN2CCC(n3nccc3NC(=O)c3cccc(F)c3)CC2)c(C)n1 | -2 | 0 | -8 | -2 | -7 | 3 | . | .
CN(C(=O)CN1CCN(c2ccccc2F)CC1)C1CCCc2ccccc21 (stereo not drawn) | -4 | -2 | -8 | 1 | 9 | 1 | . | .
CCOC(=O)C1=CC[C@@H](c2cccc(C)c2)N(S(=O)(=O)c2ccc(C)cc2)[C@H]1C(=O)OCC | -3 | -1 | -2 | 16* | 1 | -4 | 13 | 12
O=C(NC1CCSc2ccccc21)c1ccc(Cl)c(S(=O)(=O)N2CCOCC2)c1 (stereo not drawn) | -4 | 0 | -2 | 1 | -1 | 0 | . | .
O=c1c(/C=N/O)c(Nc2ccccc2)nc2ccccn12 | -2 | -1 | 9 | -3 | 0 | -1 | . | .
O=C(O)C1c2ccccc2C(=O)N(Cc2ccc(F)cc2)C1c1ccncc1 (stereo not drawn) | . | . | . | 16* | . | . | 6 | 4
O=C(O)c1cccc(-n2c(/C=C/c3ccccc3)nc3ccccc3c2=O)c1 | -5 | 0 | 5 | 5 | -5 | 2 | . | .
CCOc1ccc(OCCC(=O)OCC(=O)NC(C)c2ccccc2)cc1 (stereo not drawn) | -6 | -1 | 13 | 4 | -3 | -5 | . | .
Cn1cccc1/C=C1\CCC/C(=C\c2cccn2C)C1=O | -134 | -12 | -310 | 71* | 181* | -74 | 118* | 23*
SMILES | Keap1 Nrf2 FP | LANA DNA inh | Cardiac RTF inh | IDE inh | cardiac RTF act | IDE cell activ | IDE cell inh cf | HEK293 tox
CN1C(=O)c2ccccc2OC1(C)Cc1ccccc1 (stereo not drawn) | 3 | -1 | 4 | 5 | 0 | 6 | . | .
CC1=C/C(=C\c2ccc(Br)o2)C(=O)O1 | -6 | 27 | -1 | 2 | 4 | 9 | . | .
CN1CCN(S(=O)(=O)c2ccc(Oc3ccc(F)c(Cl)c3)nc2)CC1 | 1 | -2 | -4 | 5 | 0 | 2 | . | .
N#CCCn1cc(/C=N/NC(=O)c2ccncc2)c(-c2ccc(F)cc2)n1 | -3 | -1 | 0 | 1 | -3 | 4 | . | .
COC(=O)c1c(C)nn(-c2ccc(OC(F)(F)F)cc2)c1-c1snnc1C | . | . | . | 1 | . | . | . | .
Cc1cc(C)c2c(n1)sc1c(O)cc(=O)[nH]c12 | -4 | 0 | -14 | -1 | 0 | 4 | . | .
Clc1ccc2[nH]c3c(NCC4CCCO4)ncnc3c2c1 (stereo not drawn) | . | . | . | 38* | . | . | 17* | 34*
CC(=O)NCCc1ccc(S(=O)(=O)N2CCN(c3nc(-c4ccccc4)c(C)s3)CC2)cc1 | -4 | 1 | -7 | 1 | 0 | 0 | . | .
Cc1ccc(S(=O)(=O)/N=C2/NC(=O)/C(=C/c3cc([N+](=O)[O-])ccc3O)S2)cc1 | -40 | -12 | -27 | 58* | 16 | -45 | 80* | 5
CCN1/C(=C\C(=S)Nc2ccccc2)Sc2ccccc21 | -8 | 1 | -3 | 21* | 1 | -5 | 2 | 13
Cc1ccc(OCCC(=O)NNC(=O)c2ccc(Br)cc2)cc1 | 1 | -1 | 0 | 4 | -2 | -1 | . | .
COc1cc(/C=C(/C#N)C(=O)NC(C)c2ccccc2)cc(OC)c1O (stereo not drawn) | -20 | -6 | -10 | 75* | -4 | -53 | 79* | 10

Assay outcomes from PubChem BioAssay.
